The values that follow come from PubChem BioAssay (NCATS).

Structures are written as SMILES. Results filed as inconclusive are left out. Unmarked numbers belong to inactive results. Active and inactive are the calls of the source. Calls come from the whole dose curve; as a rule, active = well fitted cell-killing curve with a large enough effect; inconclusive = small, poorly fitted or top-dose-only effect, or effect the other way; inactive = no such curve, though single readings can be large or run the other way.
Potency is the fitted concentration of half-maximal effect.

The nature of this assay: Viability qHTS for spleen associated tyrosine kinase inhibitor (SYKi) drug resistant MV4-11 cells (AID 1963824). Note: nearly all actives have a fitted effect of over 35% in size. The following applies: SYKi-resistant MV4-11 viability, CellTiter-Glo, 72 h; series mostly up to 45 µM; viability, % of control: at the top concentration. A digest of the protocol:
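CellTiter-Glo luminescence, read 10 min after reagent addition, reports viability after a 72 hr compound exposure. Cells are an MV4-11 line made resistant to SYK inhibition, seeded at 500 per well onto compound-containing plates.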
In general terms: Quantitative high-throughput screening tests each substance at several concentrations.
As for `CC(C)(O)c1ccc2c(c1)C(O)CC1C(C)(C(=O)O)CCCC21C` (stereo unspecified), the “viability, % of control” value was 95.9%. `C[C@@H]1C[C@H]2O[C@@H]2/C=C\C=C\C(=O)Cc2c(Cl)c(O)cc(O)c2C(=O)O1`: the Potency is 71.8 nM (active).

As for `CC(C)(C)Nc1nc(Nc2ccc(C(N)=O)cc2)cc(N)c1C#N`, the Potency is 2310 nM (active). In the case of `N#CCc1ccc(O)cc1O[C@@H]1O[C@H](CO)[C@@H](O)[C@H](O)[C@H]1O`, the “viability, % of control” value is 109%. The same measure, in the same setting: the same measure for `NC(=O)c1ccc(OCC2NC(=O)C3CCCN3C2=O)cc1` (stereo unspecified): 84.3%; for `C[C@@H]1O[C@@H](O[C@H]2[C@H](OC(=O)[C@]34CCC(C)(C)C[C@H]3C3=CCC5[C@@]6(C)C[C@H](O)[C@H](O[C@@H]7O[C@H](CO)[C@@H](O)[C@H](O)[C@H]7O)[C@@](C)(CO)C6[C@H](O)C[C@@]5(C)[C@]3(C)CC4)OC[C@H](O)[C@@H]2O)[C@H](O)[C@H](O)[C@H]1O[C@@H]1OC[C@@H](O)[C@H](O[C@@H]2OC[C@](O)(CO)[C@H]2O)[C@H]1O` (stereo partly specified): 102% [at 9.25 µM].
